# Data taken from the supplement of paper PMC4466140.
# B1: unnamed (peptide)
# chain: ILARAILTIPRVLDK
# Target: ScBbc1
# Assay: SPOT peptide array binding signal intensity (averaged, normalized) (arbitrary units (background-subtracted, floor 0; scale differs between SH3 domains)); higher = stronger binding of the SH3 domain to the peptide
# Procedure, shortened: (§1)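 Spot intensities were captured after detection with anti-GST antibody, an HRP-linked anti-mouse secondary and luminol, and quantified with Genespotter. The probes were GST-fused SH3 domains from four yeast species, produced in E. coli BL21(DE3), purified on glutathione Sepharose and incubated at 10 μg/ml overnight at 4°C on cellulose-bound synthetic 15-mer peptides with cysteines replaced by serines. Binding signal is the normalized, background-subtracted spot intensity averaged over replicates, and its arbitrary units differ between domains.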
row,Binder,SPOT peptide array binding signal intensity
1,B1,3.5

# Target: ScBem1-D1
# Assay: as above
# Procedure, shortened: as §1
row,Binder,SPOT peptide array binding signal intensity
1,B1,8

# Target: ScBzz1-D1
# Assay: as above
# Procedure, shortened: as §1
row,Binder,SPOT peptide array binding signal intensity
1,B1,41.5

# Target: ScBzz1-D2
# Assay: as above
# Procedure, shortened: as §1
row,Binder,SPOT peptide array binding signal intensity
1,B1,299

# Target: ScCyk3
# Assay: as above
# Procedure, shortened: as §1
row,Binder,SPOT peptide array binding signal intensity
1,B1,70

# Target: ScFus1
# Assay: as above
# Procedure, shortened: as §1
row,Binder,SPOT peptide array binding signal intensity
1,B1,1530

# Target: ScHof1
# Assay: as above
# Procedure, shortened: as §1
row,Binder,SPOT peptide array binding signal intensity
1,B1,0.5

# Target: ScHse1
# Assay: as above
# Procedure, shortened: as §1
row,Binder,SPOT peptide array binding signal intensity
1,B1,1470

# Target: ScLsb1
# Assay: as above
# Procedure, shortened: as §1
row,Binder,SPOT peptide array binding signal intensity
1,B1,11.5

# Target: ScLsb2
# Assay: as above
# Procedure, shortened: as §1
row,Binder,SPOT peptide array binding signal intensity
1,B1,55

# Target: ScLsb3
# Assay: as above
# Procedure, shortened: as §1
row,Binder,SPOT peptide array binding signal intensity
1,B1,117

# Target: ScLsb4
# Assay: as above
# Procedure, shortened: as §1
row,Binder,SPOT peptide array binding signal intensity
1,B1,5

# Target: ScMyo3
# Assay: as above
# Procedure, shortened: as §1
row,Binder,SPOT peptide array binding signal intensity
1,B1,≤ 0

# Target: ScMyo5
# Assay: as above
# Procedure, shortened: as §1
row,Binder,SPOT peptide array binding signal intensity
1,B1,≤ 0

# Target: ScNbp2
# Assay: as above
# Procedure, shortened: as §1
row,Binder,SPOT peptide array binding signal intensity
1,B1,305

# Target: ScPex13
# Assay: as above
# Procedure, shortened: as §1
row,Binder,SPOT peptide array binding signal intensity
1,B1,59.2

# Target: ScRvs167
# Assay: as above
# Procedure, shortened: as §1
row,Binder,SPOT peptide array binding signal intensity
1,B1,4.83

# Target: ScSho1
# Assay: as above
# Procedure, shortened: as §1
row,Binder,SPOT peptide array binding signal intensity
1,B1,1560

# Target: ScSla1-D1-D2
# Assay: as above
# Procedure, shortened: as §1
row,Binder,SPOT peptide array binding signal intensity
1,B1,145

# Target: ScSla1-D3
# Assay: as above
# Procedure, shortened: as §1
row,Binder,SPOT peptide array binding signal intensity
1,B1,18

# Target: SpAbp1-D1
# Assay: as above
# Procedure, shortened: as §1
row,Binder,SPOT peptide array binding signal intensity
1,B1,7.5

# Target: SpBbc1
# Assay: as above
# Procedure, shortened: as §1
row,Binder,SPOT peptide array binding signal intensity
1,B1,56.5

# Target: SpBzz1-D1
# Assay: as above
# Procedure, shortened: as §1
row,Binder,SPOT peptide array binding signal intensity
1,B1,553

# Target: SpBzz1-D2
# Assay: as above
# Procedure, shortened: as §1
row,Binder,SPOT peptide array binding signal intensity
1,B1,1.5

# Target: SpCyk3
# Assay: as above
# Procedure, shortened: as §1
row,Binder,SPOT peptide array binding signal intensity
1,B1,8.5

# Target: SpHof1
# Assay: as above
# Procedure, shortened: as §1
row,Binder,SPOT peptide array binding signal intensity
1,B1,82.2

# Target: SpHof1-2
# Assay: as above
# Procedure, shortened: as §1
row,Binder,SPOT peptide array binding signal intensity
1,B1,8.5

# Target: SpHof1-3
# Assay: as above
# Procedure, shortened: as §1
row,Binder,SPOT peptide array binding signal intensity
1,B1,158

# Target: SpHse1
# Assay: as above
# Procedure, shortened: as §1
row,Binder,SPOT peptide array binding signal intensity
1,B1,613

# Target: SpLsb1
# Assay: as above
# Procedure, shortened: as §1
row,Binder,SPOT peptide array binding signal intensity
1,B1,2.25

# Target: SpLsb4
# Assay: as above
# Procedure, shortened: as §1
row,Binder,SPOT peptide array binding signal intensity
1,B1,42

# Target: SpMyo1
# Assay: as above
# Procedure, shortened: as §1
row,Binder,SPOT peptide array binding signal intensity
1,B1,1.5

# Target: SpNbp2
# Assay: as above
# Procedure, shortened: as §1
row,Binder,SPOT peptide array binding signal intensity
1,B1,207

# Target: SpPex13
# Assay: as above
# Procedure, shortened: as §1
row,Binder,SPOT peptide array binding signal intensity
1,B1,131

# Target: SpRvs167
# Assay: as above
# Procedure, shortened: as §1
row,Binder,SPOT peptide array binding signal intensity
1,B1,39.2

# Target: SpSla1-D1-D2
# Assay: as above
# Procedure, shortened: as §1
row,Binder,SPOT peptide array binding signal intensity
1,B1,≤ 0

# Target: SpSla1-D3
# Assay: as above
# Procedure, shortened: as §1
row,Binder,SPOT peptide array binding signal intensity
1,B1,10
